Cycloheximide cs = Cycloheximide Counterscreen for Small Molecule Inhibitors of Shiga Toxin | cell reporter, cycloheximide protein synthesis inhibition counterscreen | max response, % | 12% of 300,000 active | AID 2314, 2010; in the data active = max response mostly above about 13%, no sharp cut-off; inactive = mostly below about 14%; also: read at 38.3 µM for the half of the compounds with a filed dose; 0% is about no effect
Sm TGR inh = qHTS Assay for the Inhibitors of Schistosoma Mansoni Peroxiredoxins | Schistosoma mansoni thioredoxin glutathione reductase (TGR), Q962Y6 | purified TGR, DTNB reduction, TNB absorbance 405 nm | Potency, µM (doses to about 114 µM), without a hit: at the top dose activity change, negative = inhibition, usual class: inhibitors | 3% of 360,000 active | AID 485364, 2010; active = well fitted inhibition curve with a large enough effect; inconclusive = small, poorly fitted or top-dose-only effect; inactive = no such curve, though single readings can be large or run the other way; also: potency is read from the fitted curve at half-maximal effect; % is scaled to controls: 0 for no effect and ±100 for the full control effect; nearly all actives have a fitted effect of over 60% in size
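TGR 20 nM + NADPH 100 uM (dispensed conc.), cpd preinc 15 min RT; start with NADPH (500 uM addition) then DTNB (15 mM addition). Kinetic TNB absorbance, 405 nm filter. Four-parameter Hill fit across titration.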
FMDV antiviral = High Throughput Screening for Foot and Mouth Disease Virus Antivirals | FMDV antiviral cell-based qHTS | Potency, µM (series often up to 57.9 µM), without a hit: at the top dose activity change, negative = inhibition, most hits filed as inhibitors | 1.2% of 410,000 active | AID 1159524, 2015; calls by dose curve; tested in HEK293T cells; also: read-out not given here; potency is read from the fitted curve at half-maximal effect; % is scaled to controls: 0 for no effect and ±100 for the full control effect; nearly all actives have a fitted effect of over 45% in size
Shiga inhibitor = A qHTS for Small Molecule Inhibitors of Shiga Toxin. Vero cells, Shiga toxin protein synthesis inhibition reporter. inhibition, % at 38.7 µM. 9.2% of 290,000 active; in the data active = inhibition mostly above about 28%, no sharp cut-off; inactive = mostly below about 43%; also: 0% is about no effect
The depositor's hits bear a star; ? = inconclusive; / = not tested or not shown; [ ] = dose if it differs, or a comment. An excerpt weighted towards active compounds, which were near 12% of everything screened.

SMILES | Cycloheximide cs | Sm TGR inh | FMDV antiviral | Shiga inhibitor
CCN1C(=O)c2ccc(C(=O)Nc3ccc4c(c3)OCO4)cc2C1=O | 23* | 2% | 0% | 62*
Cc1ccc(S(=O)(=O)Nc2nc3n(n2)C(c2ccc(F)cc2)C=C(c2ccccc2)N3)cc1 (stereo unspecified) | / | -3% | -11% | /
CCCc1ccc(-c2ccc(/C=C/C(=O)O)cc2)nc1 | 33 | -20% | 0% | 61*
COCCCNC(=O)C1CCN(c2nc3ccc(C)cc3[nH]2)CC1 | / | -2% | 23% | /
CCc1ccc(NC(=O)C2CCN(S(=O)(=O)c3c(C)noc3/C=C\c3ccc(OC)cc3)CC2)cc1 | / | 10% | ? | /
Cc1noc(C)c1C(=O)Nc1ccc2ccccc2c1 | 21* | 5% | 15% | 34
COc1ccc(Cc2nc3ccc(C(=O)NCC(C)(C)OC)cc3o2)cc1 | 34* | -3% | 64% | 96*
COc1ccc(NC(=O)CCSc2ccc(F)cc2)cc1 | 34* | 7% | 13% | 57*
O=C1N(Cc2cccc(Cl)c2)C[C@@H]2C[C@@H](c3ccccn3)N3CCC[C@@]123 | -1 | 10µM* | -1% | -13
O=C(NCCc1ccccc1)C(=O)Nc1nccs1 | 1 | -9% | 16% | -11
CCn1ncc(/C=N/NC(=O)c2ccc3c(c2)OCO3)c1C | 4 | 7% | 39% | 23
O=c1[nH]cccc1-c1nc2ccccc2n1Cc1ccc(F)cc1 | 7 | -6% | -14% | 18
CCc1nc(SCc2ccccc2)n[nH]1 | 25* | 20% | 31% | 58*
Cc1cc(C)c(C(=O)Cn2nc(C(=O)O)c3ccccc3c2=O)cc1C | 7 | 3% | 23% | 50
Cc1cccc(C)c1NC(=O)NCCc1c[nH]c2ccccc12 | / | -10% | -5% | /
Cc1nc(-c2cccc(NC(=O)c3cccs3)c2)cs1 | 16* | 0% | -4% | 33
CCCCNS(=O)(=O)c1ccc2nc(-c3cccnc3)cc(C(=O)NCCC)c2c1 | / | 15% | 85% | /
Cc1cc(Br)ccc1SCC(=O)OCC(=O)NCc1ccco1 | -1 | 25µM* | 0% | 14
CCOc1ccc(-c2nn(-c3ccccc3)cc2C2NC(=O)NC(C)=C2C(=O)OC(C)C)cc1C (stereo unspecified) | / | -13% | 1% | /
O=C(N/N=C/c1c[nH]c2ccccc12)c1cc(-c2ccc3ccccc3c2)n[nH]1 | 49* | -1% | -22% | 64*
Cn1nnnc1SCc1ccc(C(=O)Nc2ccc(Br)cc2)cc1 | 47* | 2% | 13% | 57*
O=C(O)CCn1c(-c2ccccn2)nc2ccccc21 | 11* | -23% | 4% | 40
COc1ccc(C(=O)C2CCCN(Cc3ccccn3)C2)c(OC)c1 (stereo unspecified) | 3 | -14%[57.1 µM] | -1% | -16
Cc1ccc(S(=O)(=O)c2nc(-c3cccs3)oc2SCC(=O)Nc2cc(C)cc(C)c2)cc1 | / | -11% | -13% | /
Cc1ccc(NC(=O)c2ccc3c(=O)n4c(nc3c2)CCC4)cc1F | / | 1% | -7% | /
SMILES | Cycloheximide cs | Sm TGR inh | FMDV antiviral | Shiga inhibitor
CCCn1c2ccccc2c2cnn(CC(=O)NCCc3ccc(OCC)cc3)c(=O)c21 | / | 8% | -19% | /
CC(C)c1ccc(NC(=O)[C@H](NC(=O)[C@@H]2Cc3ccccc3CN2)c2ccccc2)cc1 | 34* | 1% | -8% | 35
Cc1ccc(/C=C/C(=O)Nc2cccc3cccnc23)o1 | 27 | ? | 20% | -5
COc1ccc(/C=C\c2onc(C)c2S(=O)(=O)N2CCC(C(=O)Nc3ccc(C)cc3C)CC2)cc1 | / | 5% | -28% | /
CCN1CCN(c2cc3c(cc2F)c(=O)c(S(=O)(=O)c2cc(C)cc(C)c2)cn3CC)CC1 | / | 3% | 6% | /
O=C(NC12CC3CC(CC(C3)C1)C2)c1ccc(-c2ccccc2Cl)o1 | 44* | 4% | -9% | 161*
CCOC(=O)CN1C=C(c2ccc3ccccc3n2)C(C[N+](=O)[O-])c2ccccc21 (stereo unspecified) | 11* | -9% | 21% | 22
Cc1ccc2nc(SCC(=O)c3ccc(O)cc3O)[nH]c2c1 | 46* | -11% | 89% | 49*
Cc1nc(NC(=O)c2ccccc2)sc1C1(C)CC(c2ccccc2F)=NO1 (stereo unspecified) | 43* | ? | 41% | 60*
COc1ccc2c(Sc3ccc(C)cc3)c(C(=O)NCc3ccc(F)cc3)[nH]c2c1 | / | 45µM* | 0% | /
Cc1ccsc1/C=N\NC(=O)c1n[nH]c2c1CCC2 | 11* | -9% | 0% | 3
